# Records with an inconclusive call do not appear. A number with no mark means an inactive call. Calls of active or inactive are those of the source. The call rests on the fitted dose curve; in most records, active means well fitted inhibition curve with a large enough effect; inconclusive means small, poorly fitted or top-dose-only effect; inactive means flat fitted curve, though single readings scatter.
# System: CP203
# Test: qHTS profiling for inhibitors of Plasmodium falciparum proliferation (AID 504749); further: nearly all actives have a fitted effect of over 60% in size;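 on activity, negative = inhibition: 0% = DMSO vehicle and full inhibition = artemisinin control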
# Conditions: P. falciparum in erythrocytes, SYBR Green DNA, 72 h; series mostly up to 28.7 µM; activity, negative = inhibition: at the top concentration
# Description: NIH National Institute of Allergy and Infectious Diseases [NIAID] NIH Chemical Genomics Center [NCGC] MLPCN Grant: None Assay Provider: Xinzhuan Su, NIAID NCGC Assay Overview: Plasmodium falciparum is a virulent malarial parasite that kills 1-2 million people worldwide each year. Transmitted by mosquitoes, the sporozoite form of the parasite enters the blood stream to infect hepatocytes, where they become merozoites that infect red blood cells (erythrocytes). Within erythrocytes, merozoites begin a […] cycle of growth and division, after which the parasite is released to infect new red blood cells. Gametocytes, which form within erythrocytes as well, circulate in the bloodstream and are ingested by the mosquito, thereby completing the life cycle. To profile malarial isolates for differential chemical responses and to identify inhibitors of malarial growth, an assay that measures P. falciparum growth and replication within erythrocytes was employed. This assay uses a DNA binding fluorescent dye (SYBR Green) to detect parasite DNA following cell lysis. Because mature erythrocytes lack DNA, only Plasmodium-derived DNA is detected.
# NCGC Assay Protocol Summary: The SYBR Green viability assay was adapted from a method described previously (Plouffe et al., 2008). For screening 3 ul culture medium was dispensed into 1536 well black clear bottom plates (Aurora Biotechnologies) using a Multidrop Combi (Thermo Fisher Scientific Inc.), 23 nL compounds in DMSO were added by a pin tool (Kalypsys), and 5 ul of erythrocytes infected with P. falciparum (0.3% parasitemia, 2.5% hematocrit final concentration) were added. The plates were incubated at 37 C in a humidified incubator in 5% CO2 for 72 h, and 2 ul lysis buffer (20 mM Tris HCl, 10 mM EDTA, 0.16% saponin, 1.6% triton X, 10X SYBR Green I supplied as 10,000X […] by Invitrogen) was added to each well. The plates were mixed for 25 sec with gentle shaking and incubated overnight at room temperature in the dark. The following morning, fluorescence intensity at 485(14) nm excitation and 535(25) nm emission wavelengths was measured on an EnVision (Perkin Elmer) plate reader. Plate reads were normalized relative to the control inhibitor (0.29 uM artemisinin) and vehicle (DMSO) wells present on each plate and then corrected by an algorithm using vehicle-only control plates at the beginning and end of the compound plate stack.
# Potency means the concentration at half of the fitted maximal effect.
Compound,"activity, negative = inhibition [%]",Potency
CCOP(=S)(OCC)Oc1cc(C)nc(C(C)C)n1,-10.2,–
CC(C)=CC1C(C(=O)OCc2cccc(Oc3ccccc3)c2)C1(C)C (stereo not given),1.19,–
NCC(O)c1ccc(O)cc1 (stereo not given),-3.26,–
CCC(COC(=O)c1cc(OC)c(OC)c(OC)c1)(c1ccccc1)N(C)C (stereo not given),-20.3,–
O=c1[nH]c2ccccc2n1C1CCN(CCCC(c2ccc(F)cc2)c2ccc(F)cc2)CC1,1.86,–
CC1OC(C)OC(C)O1 (stereo not given),–,inactive
N[C@@H](Cc1ccc(N(CCCl)CCCl)cc1)C(=O)O,-10.5,–
CC(C)(C)CC(C)(C)c1ccc(O)cc1,-8.18,–
COc1ccc(C(=O)c2c(C)n(CCN3CCOCC3)c3ccccc23)cc1,-0.734,–
CCOC(=O)C1(c2ccccc2)CCN(CCC(C#N)(c2ccccc2)c2ccccc2)CC1,–,4.78 µM (active)
CC(=O)[C@H]1CC[C@H]2[C@@H]3CC[C@H]4C[C@](C)(O)CC[C@]4(C)[C@H]3CC[C@]12C,-10.1,–
Oc1cc(Cl)ccc1Oc1ccc(Cl)cc1Cl,–,15.1 µM (active)
Clc1cccc(N2CCNCC2)c1,-15.6,–
C=C(C)[C@H]1Cc2c(ccc3c2O[C@@H]2COc4cc(OC)c(OC)cc4[C@@H]2C3=O)O1,-1.2,–
CC(=O)Nc1cc([As](=O)(O)O)ccc1O,3.58,–
CCC1(C2=NCCN2)Cc2ccccc2O1 (stereo not given),–,10.7 µM (active)
CC(=O)[C@H]1CC[C@H]2[C@@H]3CC[C@H]4C[C@H](O)CC[C@]4(C)[C@H]3C(=O)C[C@]12C,0.784,–
C#CCOC(C(=O)OCCN(C)C)(c1ccccc1)c1ccccc1,8.06,–
CCN(C(C)=O)c1cccc(-c2ccnc3c(C#N)cnn23)c1,0.971,–
CC1NCCOC1c1ccccc1 (stereo not given),-15.5,–

Compound,"activity, negative = inhibition [%]",Potency
CCC(C(N)=O)N1CCCC1=O (stereo not given),-0.0728,–
Fc1ccc(C(OCCN2CCN(CCCc3ccccc3)CC2)c2ccc(F)cc2)cc1,–,12 µM (active)
CCCC(C)(COC(N)=O)COC(=O)NC(C)C (stereo not given),-3.12,–
CC[N+](CC)(CC)CC,9.8,–
NN=C(N)N,-12.5,–
C[C@]12C/C(=C/O)C(=O)C[C@@H]1CC[C@@H]1[C@@H]2CC[C@@]2(C)[C@H]1CC[C@]2(C)O,-12.1,–
CCCC1CCCCN1 (stereo not given),-2.48,–
c1ccc2c(c1)OCC(C1=NCCN1)O2 (stereo not given),-4.93,–
NP(N)(=O)NC(=O)c1ccc(F)cc1,11.9,–
c1ccc(C2CC2)c(OCC2=NCCN2)c1,-1.86,–
Cc1ccc(S(=O)(=O)N[C@@H](CCCCN)C(=O)CCl)cc1,-18.3,–
FC(F)(F)c1cccc(C2=CCN(CCc3ccc4ccccc4c3)CC2)c1,1.73,–
CN(C)CCc1ccc(O)cc1,2.54,–
CCCN1CCC[C@@H]2Cc3[nH]ncc3C[C@H]21,-1.49,–
C=C1CC[C@@]2(O)[C@H]3Cc4ccc(O)c5c4[C@@]2(CCN3CC2CC2)[C@H]1O5,-17.4,–
Cc1ncc(CNC(=O)N(CCCl)N=O)c(N)n1,-0.554,–
O=C(NC(O)C(Cl)(Cl)Cl)NC(O)C(Cl)(Cl)Cl (stereo not given),-4.32,–
Clc1ccc(COC(Cn2ccnc2)c2ccc(Cl)cc2Cl)cc1 (stereo not given),–,4.26 µM (active)
NCC(CC(=O)O)c1ccc(Cl)cc1 (stereo not given),-7.73,–
CCN(CC)CCOC(=O)C(O)(c1ccccc1)c1ccccc1,13,–

# Reference: PubChem BioAssay (NCATS)
